From the supplement of paper PMC11732987, “Enantioselective OTUD7B fragment discovery through chemoproteomics screening and high-throughput optimisation” (Communications Chemistry, 2025)

Target: T1, OTUD5 (UniProt Q96G74)
T1 sequence (whole entry): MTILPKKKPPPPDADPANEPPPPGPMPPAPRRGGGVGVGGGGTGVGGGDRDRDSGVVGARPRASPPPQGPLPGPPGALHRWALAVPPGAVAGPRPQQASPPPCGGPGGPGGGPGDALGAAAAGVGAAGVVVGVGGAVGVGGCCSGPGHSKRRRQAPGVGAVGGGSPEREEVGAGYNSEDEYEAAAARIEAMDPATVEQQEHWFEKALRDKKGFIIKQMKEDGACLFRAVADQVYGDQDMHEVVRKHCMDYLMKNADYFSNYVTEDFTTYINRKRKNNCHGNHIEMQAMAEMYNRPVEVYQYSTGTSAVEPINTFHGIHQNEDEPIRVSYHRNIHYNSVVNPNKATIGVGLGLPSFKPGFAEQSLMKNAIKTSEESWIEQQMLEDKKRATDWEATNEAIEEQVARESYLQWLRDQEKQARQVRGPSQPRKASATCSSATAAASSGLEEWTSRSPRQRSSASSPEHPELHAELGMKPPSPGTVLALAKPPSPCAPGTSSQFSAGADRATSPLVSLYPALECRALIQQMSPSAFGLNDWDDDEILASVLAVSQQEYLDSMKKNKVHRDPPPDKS
Assay: log2 ratio of Biotin-Ahx-Ub-VS probe labelling (fragment/DMSO); higher = less target engagement (more negative = stronger competition), active = hit call of the paper (q ≤ 0.05, log2 ratio ≤ -1)
Details: compound concentration: 200 uM; treatment time: 3 h
Method in brief: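 Triplicate samples of HEK293T lysate, 495 µg each, received fragment at 200 µM or vehicle for 3 h, followed by Biotin-Ahx-Ub-VS (0.5 µM final) for 1 h. After NeutrAvidin enrichment of labelled DUBs and LysC/trypsin digestion, peptides were run by diaPASEF LC-MS/MS. The values are average log2 fragment/vehicle ratios from global-median-normalised Spectronaut label-free quantities, tested by unpaired t-test on proteins having ≥2 unique peptides.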

log2 ratio of Biotin-Ahx-Ub-VS probe labelling, inactive:
Cc1cccc(N(CCC#N)C(=O)CCl)c1C -0.19, O=C(CCl)NCC(=O)N1CCCC1 -0.231, Cl.O=C(CCl)NC1(c2ncccn2)CCC1 0.0342, Cc1ccccc1OCC(=O)N1CCN(C(=O)CCl)CC1 -0.161, O=C(CCl)N1CCOC2(CCC2)CC1 -0.595, O=C(CCl)N1CCOC(CCc2ccccc2)C1 (configuration not stated) -0.502, CCC(NC(=O)CCl)c1ccc(Cl)cc1 (configuration not stated) -0.123, COc1cc(Cl)c(C)cc1NC(=O)CCl -0.644, O=C(CCl)NCc1cccc(F)c1 -0.429, O=C(CCl)NCc1cccc(N2CCCC2=O)c1 -0.358, Cl.O=C(CCl)NCc1cc2c(nc1O)CCCC2 -0.468, COc1ccc(CN(C)C(=O)CCl)cc1 -0.536, CC1CCc2onc(CNC(=O)CCl)c2C1 (configuration not stated) 0.0465, N#Cc1ccccc1N1CCN(C(=O)CCl)CC1 -0.872, Cl.O=C(CCl)N1CCc2ncncc2C1 -0.373, Cc1cc(Cl)ccc1NC(=O)CCl -0.0787, Cc1ccc(CC(NC(=O)CCl)c2ccccn2)cc1.Cl (configuration not stated) -0.157, O=C(CCl)N1CCC(C(=O)N2CCCC2)CC1 -0.137, CCc1c[nH]c(CNC(=O)CCl)n1.Cl -0.482, O=C(CCl)NC(Cn1ccccc1=O)c1ccccc1 (configuration not stated) -0.104, Cc1nnc(C(NC(=O)CCl)c2ccccc2)n1C (configuration not stated) 0.385, Cc1cccc2nc(CCNC(=O)CCl)cn12.Cl -0.495, Cc1cccnc1NC(=O)C1CCN(C(=O)CCl)CC1.Cl -0.447, COc1cccc(CN(C)C(=O)CCl)c1 -0.999, Cl.O=C(CCl)NCCN1CCc2ccccc21 -0.79, O=C(CCl)N1CCC(c2nc3ccccc3o2)CC1 -0.841, O=C(CCl)NC1CCC(C(F)(F)F)CC1 (configuration not stated) -0.288, Cc1nc(CNC(=O)CCl)c2ccccn12.Cl -0.159, O=C(CCl)NC1CCS(=O)(=O)c2ccccc21 (configuration not stated) -0.271, O=C(CCl)N1CCC(=C(F)CO)C1 -0.126, O=C(CCl)Nc1cccc2ncccc12 -0.516, O=C(CCl)Nc1cccc(C(=O)N2CCSCC2)c1 -0.638
